Assay outcomes from PubChem BioAssay.
B2AR arrestin = qHTS assay of beta-arrestin-biased ligands of beta2-adrenergic receptor; beta-arrestin recruitment to beta2AR, cell-based reporter; Potency, µM (top dose mostly 46.1 µM), without a hit: top-dose activation, most hits filed as activators; 330,000 compounds, 0.02% hits; Beta-2 adrenergic receptor (Homo sapiens), P07550;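 also: 0% = DMSO controls and full agonism = EC100 isoproterenol or metaproterenol; nearly all actives have a fitted effect of over 65% in size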
Target sequence (P07550 whole entry, looked up): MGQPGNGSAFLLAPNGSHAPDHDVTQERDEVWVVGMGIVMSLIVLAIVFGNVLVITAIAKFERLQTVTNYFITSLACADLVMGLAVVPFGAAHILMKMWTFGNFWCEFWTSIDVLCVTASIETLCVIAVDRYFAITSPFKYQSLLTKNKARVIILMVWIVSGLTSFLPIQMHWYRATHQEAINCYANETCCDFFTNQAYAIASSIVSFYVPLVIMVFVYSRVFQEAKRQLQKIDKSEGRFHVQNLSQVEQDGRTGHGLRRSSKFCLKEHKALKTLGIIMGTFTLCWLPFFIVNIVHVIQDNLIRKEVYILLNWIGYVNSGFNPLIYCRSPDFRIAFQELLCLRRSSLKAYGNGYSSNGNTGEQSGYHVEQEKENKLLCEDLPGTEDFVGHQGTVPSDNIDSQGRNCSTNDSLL
Pin1 inhibitor = qHTS Assay to Find Inhibitors of Pin1; Peptidyl-prolyl cis-trans isomerase NIMA-interacting 1 (Homo sapiens), Q13526; Pin1 FP peptide displacement, HiFluor488, 10 min; Potency, µM (titrated, usually from 115 µM), inactives show top-dose activity, negative = inhibition, usual class: inhibitors; 390,000 compounds, 0.009% hits; AID 504891, 2011; active = well fitted inhibition curve with a large enough effect in the polarisation, with a control signal flat, not every such curve was filed as active; inconclusive = small, poorly fitted or top-dose-only effect, or effect the other way, or a change in a side signal; inactive = no such curve, though single readings can be large or run the other way; the % refers to the polarisation; also: % is scaled to controls: 0 for no effect and ±100 for the full control effect
RGS4 inh = Inhibitors of Regulator of G Protein Signaling (RGS) 4: qHTS | Regulator of G-protein signaling 4 (Homo sapiens), P49798 | Transcreener GDP fluorescence polarization, RGS4-accelerated GTP hydrolysis | Potency, µM (top dose mostly 114 µM), without a hit: at the highest dose activity change, negative = inhibition, usual class: inhibitors | 390,000 compounds, 0.039% hits | AID 504845, 2011; also: % is scaled to controls: 0 for no effect and ±100 for the full control effect; nearly all actives have a fitted effect of over 75% in size
Target sequence (P49798 whole entry, looked up): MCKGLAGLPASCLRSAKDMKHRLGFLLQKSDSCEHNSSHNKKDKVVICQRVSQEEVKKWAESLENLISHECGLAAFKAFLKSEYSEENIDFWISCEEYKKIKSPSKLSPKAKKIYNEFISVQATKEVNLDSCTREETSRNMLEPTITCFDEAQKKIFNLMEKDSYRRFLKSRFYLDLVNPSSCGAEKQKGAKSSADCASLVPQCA
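MLSMR compounds (23 nl, pin-transferred) preincubated 10 min at room temperature with a 500nM (2x) first reagent, then RGS4 at 900nM (2x) plus Transcreener GDP mix added; fluorescence polarization (620/688 nm) read before and after 90 min at 30 °C.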
Apoferritin bind = qHTS Assay for Identification of Novel General Anesthetics | Ferritin light chain (Equus caballus), P02791 | apoferritin/1-aminoanthracene competitive binding, fluorescence | Potency, µM (highest dose often 77.5 µM), for inactives: at the top dose activity change, negative = displacement, most hits filed as inhibitors | 350,000 compounds, 0.074% hits | AID 485281, 2010; also: % is scaled to controls: 0 for no effect and ±100 for the full control effect; nearly all actives have a fitted effect of over 20% in size
Target sequence (P02791 2-175 limits assumed): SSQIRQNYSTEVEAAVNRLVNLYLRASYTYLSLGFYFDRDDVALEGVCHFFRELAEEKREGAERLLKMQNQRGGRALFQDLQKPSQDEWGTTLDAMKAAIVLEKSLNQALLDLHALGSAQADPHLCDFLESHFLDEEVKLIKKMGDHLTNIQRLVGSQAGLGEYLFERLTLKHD
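Probe: 1-aminoanthracene (50% saturated, PBS). Protein: horse-spleen apoferritin, 10 uM. Incubation: 10 min, room temperature. Detection: 380 nm excitation, 535 nm emission. Analysis: normalized response, four-parameter Hill.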
Glioma ERSR ind = qHTS for Inducers of the Endoplasmic Reticulum Stress Response (ERSR) in Human Glioma: qHTS. AID 602332, 2012. U87-MG GRP78 promoter luciferase reporter, 16 h. Potency, µM, without a hit: top-dose activation, usual class: activators. 420,000 compounds, 0.02% hits; also: series mostly up to about 76 µM; % of control where 0% means no effect; nearly all actives have a fitted effect of over 35% in size
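Stably transfected U87-MG human glioma cells carrying a GRP78-based luminescent sensor were seeded at 1000 cells/well, pin-dosed with compounds and incubated 16 h. Luciferase reagent was then added, and end-point luminescence was read after 10 min at room temperature.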
MmCpn inh = Inhibitors of TCP-1 ring complex (TRiC) of Methanococcus maripaludis (MmCpn): qHTS. AID 504842, 2011. 330,000 compounds, 0.031% hits. purified Mm-Cpn ATPase, ADP Transcreener TR-FRET. Potency, µM (series often up to 76.9 µM), for the others: at the top dose activity, negative = inhibition, usual class: inhibitors; also: % is scaled to controls: 0 for no effect and ±100 for the full control effect; nearly all actives have a fitted effect of over 80% in size
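Purified archaeal chaperonin (25 nM final) was preincubated with compound for 10 min at 37°C, then ATP (10 uM final) was added for 30 min at 37°C in Tris pH 7.4/KCl/MgCl2/DTT buffer. ADP was quantified by HTRF Transcreener TR-FRET.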
The depositor's hits bear a star; i = inactive; u = inconclusive; x = no result shown; ! = repeats disagree; [ ] = remark or other dose. Hits are enriched below; roughly 0.17% of the tested compounds scored in any of these assays. Unless noted, calls follow the shape of the dose curve; as a rule, active = well fitted curve in the direction sought with a large enough effect; inconclusive = small, poorly fitted or top-dose-only effect, or another doubt; inactive = no such curve, though single readings can be large; an effect the other way counts as inactive or inconclusive. Potency is read from the fitted curve at half-maximal effect.

SMILES | B2AR arrestin | Pin1 inhibitor | RGS4 inh | Apoferritin bind | Glioma ERSR ind | MmCpn inh
Cc1ccc(-c2cc(=O)c3cc(C)ccc3[nH]2)cc1 | -0.1% | -2.4% | -5.4% | -0.3%[163 µM] | -10.4% | -1.1%
CCOC(=O)CNC(=O)c1ccc(-c2nn(C)c(=O)c3ccccc23)cc1 | x | 6.4% | -10.5% | -2.9% | -1.6% | x
Cc1ccc(Nc2nn3c(=O)c4ccccc4nc3s2)cc1C | x | 4.2% | x | x | x | x
CC(c1ccco1)N(C)c1ncnc2ccc(-c3ccc4c(c3)OCO4)cc12 (stereo not drawn) | x | 1.0% | x | x | x | x
CCCCOC(=O)CSc1nnc(-c2cc(OC)c(OC)c(OC)c2)o1 | 2.4% | -4.2% | 18.9% | u | 12.6µM* | -1.0%
CCCCC/C=C\C/C=C\C/C=C\C=C\[C@@H](O)CCCC(=O)O | x | x | x | 4.0% | -4.4% | x
CCOc1cc(CNc2ccc(N3CCCCC3)cc2)cc(Br)c1OCC(=O)NC(C)(C)C | -1.2% | -8.0% | -38.8% | u | -3.8% | -2.1%
Cc1ccc(NS(=O)(=O)c2cc3c(cc2Cl)NC(=O)C3)cc1C | x | 11.0% | x | x | x | x
NC(=O)NCCC[C@H](N)C(=O)O | x | x | i | x | -2.9% | x
CCCCC/C=C\C\C=C/C=C/C=C/[C@@H](SC[C@H](N)C(=O)NCC(=O)O)[C@@H](O)CCCC(=O)O | x | x | 26.7µM* | 5.3% | -0.8% | x
COc1ccc(-c2nc3ccccc3c(=O)n2Cc2ccccc2)cc1CNc1ccc(NC(C)=O)cc1 | x | 15.5% | x | x | x | x
Cc1cccc(C(=O)NCC(=O)OC(C(=O)Nc2cc(C(F)(F)F)ccc2Cl)c2ccccc2)c1 (stereo not drawn) | x | 0.2% | x | x | x | x
CCCCN(CCCC)C(=O)CSc1nnc(-c2cc(OC)c(OC)c(OC)c2)o1 | 0.1% | -2.0% | 12.8% | -1.5% | -1.0% | -1.9%
COc1ccc2occ(C(=O)c3cccs3)c2c1 | 0.1% | -19.2% | 26.6% | 25.1µM* | 1.9% | -1.6%
Cc1ccc(NC(=O)c2cc(S(=O)(=O)N(C)C)ccc2N2CCCC2)cc1S(=O)(=O)N(C)C | 0.0% | 9.8% | -15.0% | x | 31.6µM* | -2.2%
COc1ccc2occ(C(=O)c3ccc(N)cc3)c2c1 | -0.5% | -5.1% | -2.9% | -19.4% | -2.8% | -0.8%
Cn1nnnc1SCC1=C(C(=O)O)N2C(=O)[C@@H](NC(=O)[C@H](O)c3ccccc3)[C@H]2SC1 | -0.7% | 3.16µM* | 13.1% | 4.4% | 1.1% | -2.6%[15.4 µM]
CNC(=O)c1ccsc1NC(=O)c1ccc(S(=O)(=O)N2CCCc3ccccc32)cc1 | -0.2% | 67.0% | -43.6% | 38.8% | -1.6% | 28.2µM*
CN(C)C(=O)C1CCN(c2nc(-c3ccc(Br)cc3)cs2)CC1 | x | -6.0% | x | x | x | x
CC1(C)CC(=O)C/C(=N\NC(=O)C2CC23CCC3)C1 (stereo not drawn) | -0.2% | 7.3% | 7.3% | -9.7% | -4.0% | 50.1µM*
Cn1nnnc1SCC1=C(C(=O)O)N2C(=O)C(NC(=O)C(O)c3ccccc3)C2SC1 (stereo not drawn) | x | x | x | -4.8% | -3.6% | x
Nn1c(SCC(=O)Nc2ccc3c(c2)OCO3)nnc1C1CCCCC1 | x | -0.4% | 12.9% | 5.01µM* | 0.0% | x
C=C(C)C(=O)Nc1cccc(C2=NOC3(C2)C[C@@H](C(N)=O)N(C(=O)c2cc([N+](=O)[O-])cc([N+](=O)[O-])c2)C3)c1 (stereo partly drawn) | 0.4% | -0.6% | 2.7% | 5.9% | -2.9% | 0.5%
Cc1ccc(C)c(NC(=S)NNC(=O)c2csc3c2CCC(C)C3)c1 (stereo not drawn) | -0.3% | 2.4% | -40.4% | 28.2µM* | -3.4% | 1.2%
S=c1nc2ccccc2c2nc(-c3ccccc3Cl)[nH]n12 | -0.1% | 1.7% | -23.6% | 27.7% | u | -0.6%
SMILES | B2AR arrestin | Pin1 inhibitor | RGS4 inh | Apoferritin bind | Glioma ERSR ind | MmCpn inh
Cn1nc(-c2ccc(C(=O)NCCO)cc2)c2ccccc2c1=O | 5.62µM* | 3.0% | 14.1% | 11.9% | 0.2% | -19.4%
O=C1OC2(c3ccccc31)c1cc(I)c(O)c(I)c1Oc1c2cc(I)c(O)c1I | 0.2% | x | x | -14.7% | 0.7% | 31.6µM*
Nn1c(SCC(=O)Nc2ccc3c(c2)OCO3)nnc1C1CC1 | -0.1% | -12.7% | 9.0% | -5.1% | 2.1% | -1.0%
C=C(C)C(=O)Nc1cccc(C2=NOC3(C2)C[C@@H](C(N)=O)N(C(=O)c2ccc(OC)cc2)C3)c1 (stereo partly drawn) | -0.4% | 31.6µM* | -10.1% | 2.5% | 0.5% | -0.1%
Cc1ccc(C)c(NC(=S)NNC(=O)c2csc3c2CCCC3)c1 | -0.4% | -0.8% | -8.0% | u | 3.5% | 2.9%
CN(C)c1cccc(-c2nnc(N3CCC(C(N)=O)CC3)s2)c1 | x | 5.2% | x | x | x | x
NC(=S)NCCC[C@H](N)C(=O)O | x | x | 10.6µM*! | -0.3% | -2.7% | x
Cc1cc([N+](=O)[O-])cnc1NC(C)c1ccccc1 (stereo not drawn) | 0.1% | 0.2% | 35.9% | 8.91µM* | -1.8% | -0.5%
COc1ccc(C2Cc3ccccc3C(=O)N2Cc2ccccc2)cc1COc1ccc(NC(C)=O)cc1 (stereo not drawn) | x | 45.8% | x | x | x | x
CCOc1cc(CNc2ccc(N(C)C)cc2)cc(Br)c1OCC(=O)NC(C)(C)C | 0.4% | 1.8% | u | u | -0.4% | 25.1µM*
Fc1cccc(Cl)c1CSc1nnc(COc2cccc3cccnc23)o1 | 0.4% | -7.4% | -10.3% | 17.8µM* | -2.7% | -0.1%
Cc1ccc2[nH]c(C)cc(=O)c2c1 | x | x | x | 0.2%[253 µM] | 44.7µM* | x
CCCNC(=O)CSc1nccn1Cc1ccc(OC)cc1 | 0.2% | -2.0% | 27.1% | -13.8% | -3.3% | -0.1%
Cc1ccc(NC(=O)c2cc(S(=O)(=O)N3CCCCC3)ccc2N2CCOCC2)cc1S(=O)(=O)N(C)C | x | 2.4% | 15.5% | x | -1.6% | x
C=C(C)CSc1nncn1/N=C/c1ccc(OC)cc1 | -0.3% | -3.7% | 18.4% | 12.6µM* | 3.7% | u
S=c1nc2ccccc2c2nc(-c3ccccc3)[nH]n12 | 3.98µM* | 9.8% | -42.9% | -11.1% | 14.6% | -1.5%
COc1ccc(Cn2ccnc2SCC(=O)NC2CCCC2)cc1 | -0.4% | 0.3% | 31.1% | 35.5µM* | -1.4% | -1.0%
COc1cccc(C(=O)NCCC2=CCCCC2)c1 | -0.9% | 1.6% | 25.1% | 28.2µM* | -13.2% | 0.9%
